BoNT-F LC inh = BoNT/F light chain protease inhibitors, primary screen, biochemical, flow cytometry, MLPCN library. Botulinum neurotoxin type F light chain protease (Clostridium botulinum). inhibition, % at 10 µM. hit rate 0.22% among 360,000. Multiplex microsphere protease cleavage assay; in the data active means inhibition above about 35%, passing the limit was not always enough; inconclusive means no clear call, values can overlap the other calls
Autofluor counter = compound fluorescence in toxin protease inhibitor counterscreen. compound autofluorescence counterscreen, microsphere flow cytometry; hits give high values. fluorescence intensity (test concentration not listed). hit rate 3.1% among 360,000. AID 624483; in the data active means fluorescence intensity above about 16000; inconclusive means no clear call, values can overlap the other calls
Anthrax LF inh2 = Bacillus anthracis LF protease inhibitors, primary screen, biochemical, multiplex microsphere, MLPCN library. Lethal factor (Bacillus anthracis), P15917. AID 588501, 2011. multiplex microsphere protease cleavage assay. inhibition, % at 10 µM. hit rate 0.12% among 360,000
Target sequence (P15917 whole entry, looked up): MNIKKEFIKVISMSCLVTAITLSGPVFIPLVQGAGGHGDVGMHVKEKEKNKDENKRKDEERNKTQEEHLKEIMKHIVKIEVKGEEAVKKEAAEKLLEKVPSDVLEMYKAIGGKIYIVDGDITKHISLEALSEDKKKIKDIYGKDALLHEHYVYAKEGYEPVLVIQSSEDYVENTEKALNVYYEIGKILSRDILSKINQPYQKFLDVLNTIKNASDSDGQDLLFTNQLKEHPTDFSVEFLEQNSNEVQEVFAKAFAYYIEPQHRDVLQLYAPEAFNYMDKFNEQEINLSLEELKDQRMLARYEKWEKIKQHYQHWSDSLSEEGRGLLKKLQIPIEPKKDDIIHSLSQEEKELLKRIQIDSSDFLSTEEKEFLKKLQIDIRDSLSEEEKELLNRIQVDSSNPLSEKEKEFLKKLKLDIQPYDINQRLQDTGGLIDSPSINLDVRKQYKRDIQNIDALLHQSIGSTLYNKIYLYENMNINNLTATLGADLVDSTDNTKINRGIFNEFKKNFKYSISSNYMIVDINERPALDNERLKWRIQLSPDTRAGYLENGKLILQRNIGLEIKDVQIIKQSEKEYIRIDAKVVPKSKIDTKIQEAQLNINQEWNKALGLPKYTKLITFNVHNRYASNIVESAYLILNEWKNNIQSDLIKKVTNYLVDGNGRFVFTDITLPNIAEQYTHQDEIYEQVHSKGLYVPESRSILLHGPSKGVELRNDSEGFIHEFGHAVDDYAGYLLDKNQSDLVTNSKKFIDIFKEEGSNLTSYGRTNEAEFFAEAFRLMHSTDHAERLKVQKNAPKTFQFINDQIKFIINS
BoNT A protease = BoNT/A light chain protease inhibitors, primary screen, biochemical, flow cytometry, MLPCN library; Botulinum neurotoxin type A light chain protease (Clostridium botulinum A str. ATCC 3502); multiplex microsphere protease substrate cleavage; inhibition, % at 10 µM; hit rate 0.17% among 360,000
3CLpro inhibitor = SARS-CoV 3CLpro protease inhibitors, primary screen, biochemical, quenched FRET; Replicase polyprotein 1ab (Severe acute respiratory syndrome coronavirus), P0C6X7; recombinant SARS-CoV 3CLpro, quenched FRET peptide cleavage; inhibition, % at 6 µM; hit rate 0.14% among 290,000; AID 1706, 2009; in the data active means inhibition above about 12%
CCHF vOTU inh = CCHFV vOTU protease inhibitors, primary screen, biochemical, Pep-AMC substrate, fluorescence | Crimean-Congo hemorrhagic fever virus L polyprotein viral ovarian tumor (vOTU) protease … | inhibition, % at 11.5 µM | hit rate 0.55% among 370,000 | AID 651958, 2012; in the data active means inhibition above about 30%
Of the large screens only hits and unclear results are named; the others gave an inactive call; ! = not active in a repeat. Rows were chosen to be rich in hits. Some 3.9% of all compounds tested hit in one or more screens of this group. Unless noted, no stated cut-off is given here; in the data, active means inhibition above about 30%; inconclusive means no clear call, values can overlap the other calls; inactive means below that.

CCN1/C(=C2\SC(=S)N(Cc3ccccc3)C2=O)Sc2ccccc21	none
Cc1ccc(-c2cc(-c3ccccc3)[nH]c(=S)c2C#N)cc1	none
CCc1cc2c(=O)c(-c3nc4ccccc4n3C)c(COCC(=O)O)oc2cc1OC(=O)C(C)(C)C	Autofluor counter 17668
CCCNC(=O)c1c(N)n(-c2ccc3c(c2)OCO3)c2nc3ccccc3nc12	Autofluor counter 21855, BoNT A protease inconclusive
CC(C)(C)c1cnnn1-c1ccc(NC(=O)c2ccc(Br)o2)cc1	Autofluor counter 20983
CCOC(=O)c1cnc(-n2nc(C)cc2C)nc1NC	BoNT-F LC inh inconclusive, Autofluor counter inconclusive, Anthrax LF inh2 inconclusive, BoNT A protease inconclusive
COc1ccc(N(CC(=O)Nc2cc(C(=O)O)ccc2C)S(=O)(=O)c2c(C)noc2C)cc1	Autofluor counter 16981
COc1ccccc1N(C(=O)NCc1ccccc1)C1=NCC(C)S1 (stereo not given)	none
O=C(NCc1ccccc1)c1noc2c1CCCCC2	Autofluor counter 16329
N#CC1=C(N)Oc2cc(O)ccc2C1c1ccccc1 (stereo not given)	Autofluor counter 21140
CCCCNc1ccc2c(c1)OC[C@@H](CC(C)C)NS2(=O)=O	none (no result: BoNT-F LC inh, Autofluor counter, Anthrax LF inh2, BoNT A protease, 3CLpro inhibitor)
O=C(NCc1ccco1)C1Cc2ccccc2CN1C(=O)c1ccco1 (stereo not given)	none
COC(=O)c1cc(OC)c(OC)cc1NC(=S)N1CCCC(CO)C1 (stereo not given)	Autofluor counter 22143
O=C1CN(C(=O)CN2CCOCC2)C(c2ccccc2)c2cc(Br)ccc2N1 (stereo not given)	none
CCOC(=O)C1CCN(C(=O)c2cccc(C(=O)N3CCC(C(=O)OCC)CC3)c2)CC1	Autofluor counter 21616, BoNT A protease inconclusive
CN1CCN(c2nc3c(c(=O)[nH]c(=O)n3C)n2CCCSc2ncccn2)CC1	Autofluor counter 22784
COc1ccccc1CC(=O)Nc1ccc(S(=O)(=O)N2CCCCC2)cc1	none
Cc1ccc(N2C(=O)C3ON(c4ccccc4)C(c4ccncc4)C3C2=O)c(C)c1 (stereo not given)	none
Cc1c(-c2cccs2)[n+](=O)c2c(n1[O-])CCCC2	Autofluor counter 20042
CCN1C(=O)C(=Cc2ccc(C)s2)C(=O)N(CC)C1=S	BoNT A protease 69.1
Cn1c(=O)[nH]c(=O)c2c1nc(N1CCc3ccccc3C1)n2CCSc1nc2ccccc2s1	Autofluor counter 16749
CN(C)c1ccc(NC(=O)Nc2cccc(Cl)c2)cc1	Autofluor counter 19659
CC(=O)Nc1cccc(C(=O)NNC(=O)c2ccc(-n3cnnn3)cc2)c1	none (no result: 3CLpro inhibitor)
OCCCNc1ncnc2sc3c(c12)CCN(Cc1ccccc1)C3	BoNT-F LC inh inconclusive, BoNT A protease 35.1
Cc1cc(C(=O)Nc2cc(C(F)(F)F)ccc2N2CCOCC2)no1	none
CS(=O)(=O)NC1CCN(Cc2ccccc2)CC1	Autofluor counter 22396, BoNT A protease inconclusive
c1ccc(C2CC(c3ccccc3)n3ncnc3N2)cc1 (stereo not given)	none
CCc1ccc(-c2cn(-c3nc(C)cc(C)n3)c(=N)o2)cc1	Autofluor counter 23477
CCOc1ccc(OCC)c(NC(=O)CSc2nc3c(c(=O)n(C)c(=O)n3C)n2C(C)C)c1	none
Cc1nn(-c2ccccc2)c(OC(=O)c2cccs2)c1S(=O)(=O)c1ccc([N+](=O)[O-])cc1	Autofluor counter 16331
CCOc1cc(NS(=O)(=O)c2ccc(OC)cc2)c(OCC)cc1NC(=O)c1ccco1	Autofluor counter 22748
Cn1ccnc1SCC(=O)Nc1cc(C(F)(F)F)ccc1N1CCOCC1	Autofluor counter 16282, BoNT A protease inconclusive
CC1=C(C)CC(C(=O)NCc2c(F)cccc2Cl)C(C(=O)O)C1 (stereo not given)	none (no result: CCHF vOTU inh)

Screening data: PubChem BioAssay, several laboratories
